From PubChem BioAssay
An excerpt weighted towards active compounds, which were near 2.9% of everything screened.
pPAFAH inh: pPAFAH (human) enzyme inhibition; Q13093; recombinant pPAFAH, FP-rhodamine probe fluorescence polarization; inhibition, % at 3.39 µM; 330,000 compounds, 1.5% hits;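 active = inhibition above the mean inhibition across the screen plus 3 SD, cut at about 25% in these data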;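 note: inhibitors block binding of the rhodamine activity-based probe so polarization drops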
PAFAH1B2 FP inh: blocks human PAF acetylhydrolase 1b catalytic subunit 2; P68402; recombinant PAFAH1B2, FP-rhodamine activity probe, fluorescence polarization; inhibition, % at 3.39 µM; 340,000 compounds, 1.2% hits;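 active = inhibition above the mean of all tested compounds plus 3 SD, cut at about 24% in these data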
Target sequence (P68402 whole entry, looked up): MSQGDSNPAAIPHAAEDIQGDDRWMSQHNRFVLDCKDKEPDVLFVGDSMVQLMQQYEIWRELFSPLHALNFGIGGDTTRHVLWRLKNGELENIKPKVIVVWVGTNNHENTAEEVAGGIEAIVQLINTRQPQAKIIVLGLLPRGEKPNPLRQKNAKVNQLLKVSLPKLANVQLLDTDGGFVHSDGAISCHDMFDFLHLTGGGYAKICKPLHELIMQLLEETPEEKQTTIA
PME-1 primary: blocks human protein phosphatase methylesterase 1 | inhibition, % at 5.9 µM | 320,000 compounds, 0.53% hits | AID 2130 | recombinant PME-1, FP-Rh probe fluorescence polarization;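 active = inhibition above the campaign mean of all compounds plus 3 SD, cut at about 26% in these data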;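 note: competitive labeling of PME-1 active site by serine hydrolase directed probe; inhibitors block probe labeling so polarization falls and inhibition rises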
PAFAH1B3 FP inh: inhibitors of human PAFAH1B3; recombinant PAFAH1B3, FP-rhodamine probe, fluorescence polarization; Q15102; inhibition, % at 3.39 µM; 340,000 compounds, 0.28% hits;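 active = inhibition above the screen-wide average of all tested compounds plus 3 SD, cut at about 25% in these data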
Target sequence (Q15102 whole entry, looked up): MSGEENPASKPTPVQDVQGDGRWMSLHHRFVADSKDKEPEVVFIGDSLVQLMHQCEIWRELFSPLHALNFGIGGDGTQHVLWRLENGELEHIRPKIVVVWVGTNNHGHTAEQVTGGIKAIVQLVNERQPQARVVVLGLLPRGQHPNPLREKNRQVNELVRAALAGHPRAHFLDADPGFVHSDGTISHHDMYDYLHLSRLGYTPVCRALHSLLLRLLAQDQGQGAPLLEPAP
PAFAH2 FP inh: PAFAH2 (human) inhibition | inhibition, % at 3.39 µM | AID 492956 | recombinant PAFAH2, FP-rhodamine activity probe, fluorescence polarization | Q99487 | 340,000 compounds, 0.99% hits;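 active = inhibition above the mean over all tested compounds plus 3 SD, cut at about 30% in these data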;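 note: inhibitors block probe labeling of enzyme so polarization drops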
Fam108B inh: blocks mouse Fam108B hydrolase in RBBP9 counter-screen | recombinant Fam108B, FP-Rh probe fluorescence polarization | inhibition, % at 9.51 µM | 300,000 compounds, 0.33% hits | AID 1947;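 active = inhibition above the screen mean inhibition plus 3 SD, computed separately per campaign, cut at about 18% in these data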;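 note: inhibitors lower polarization as less probe binds the enzyme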
PAFAH2 confirm: confirmation of human PAFAH2 inhibitors. recombinant PAFAH2, FP-rhodamine activity probe, fluorescence polarization. shares compounds with PAFAH2 FP inh. 2,300 compounds, 65% hits. inhibition, % at 3.39 µM;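 active = mean inhibition over three repeats above a set limit taken from the earlier primary screen, cut at about 30% in these data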;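 note: inhibitor blocks binding of rhodamine activity probe so polarization falls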
A number is an active result.

Results for Cc1ccc(NC(=O)COC(=O)CC2CC3CCC2C3)cc1S(=O)(=O)N1CCOCC1 (stereo not given) ?
pPAFAH inh: inactive; PAFAH1B2 FP inh: inactive; PAFAH1B3 FP inh: inactive; PAFAH2 FP inh: 69; PAFAH2 confirm: 65

What do the screens show for `CC(=O)SCC[N+](C)(C)C`?
pPAFAH inh: inactive; PAFAH1B2 FP inh: inactive; PME-1 primary: inactive; PAFAH1B3 FP inh: inactive; PAFAH2 FP inh: inactive; Fam108B inh: inactive

Results for CC(C)N1CC(C(=O)Nc2ccc(Cl)c(Cl)c2)CC1=O (stereo not given) ?
pPAFAH inh: inactive; PAFAH1B2 FP inh: inactive; PME-1 primary: inactive; PAFAH1B3 FP inh: inactive; PAFAH2 FP inh: inactive; Fam108B inh: inactive

How did O=C(NCc1ccccc1F)c1cccs1 do in these assays?
pPAFAH inh: inactive; PAFAH1B2 FP inh: inactive; PME-1 primary: inactive; PAFAH1B3 FP inh: inactive; PAFAH2 FP inh: inactive; Fam108B inh: inactive

How did CCC(=O)c1ccc(OC(=O)N2CCOCC2)cc1 do in these assays?
pPAFAH inh: inactive; PAFAH1B2 FP inh: inactive; PME-1 primary: inactive; PAFAH1B3 FP inh: inactive; PAFAH2 FP inh: 35; Fam108B inh: inactive; PAFAH2 confirm: inactive

How did COc1cccc(/C=C/C(=O)OCC(=O)c2cc(C)n(CC3CCCO3)c2C)c1OC (stereo not given) do in these assays?
pPAFAH inh: inactive; PAFAH1B2 FP inh: inactive; PME-1 primary: inactive; PAFAH1B3 FP inh: inactive; PAFAH2 FP inh: inactive; Fam108B inh: inactive

Results for Cc1ccc(NC(=O)COC(=O)c2nn(-c3ccc(Cl)cc3)cc2O)cc1 ?
pPAFAH inh: inactive; PAFAH1B2 FP inh: inactive; PAFAH1B3 FP inh: inactive; PAFAH2 FP inh: inactive

How did CC1(C(=O)OCC(=O)Nc2ccccc2Cl)CC1(Cl)Cl (stereo not given) do in these assays?
pPAFAH inh: inactive; PAFAH1B2 FP inh: inactive; PME-1 primary: inactive; PAFAH1B3 FP inh: inactive; PAFAH2 FP inh: inactive; Fam108B inh: inactive

What do the screens show for `O=C(N=Nc1c(O)[nH]c2ccccc12)c1cc(NS(=O)(=O)c2cccs2)cc(NS(=O)(=O)c2cccs2)c1`?
pPAFAH inh: inactive; PAFAH1B2 FP inh: inactive; PME-1 primary: inactive; PAFAH1B3 FP inh: inactive; PAFAH2 FP inh: inactive; Fam108B inh: inactive

What do the screens show for `O=C(O)/C=C/C(=O)NCCNc1ncc(C(F)(F)F)cc1Cl`?
pPAFAH inh: inactive; PAFAH1B2 FP inh: inactive; PME-1 primary: inactive; PAFAH1B3 FP inh: inactive; PAFAH2 FP inh: 54; Fam108B inh: inactive; PAFAH2 confirm: 38

How did c1ccc(Oc2cc(-n3cccn3)ncn2)cc1 do in these assays?
pPAFAH inh: inactive; PAFAH1B2 FP inh: inactive; PME-1 primary: inactive; PAFAH1B3 FP inh: inactive; PAFAH2 FP inh: inactive; Fam108B inh: inactive

What do the screens show for `COc1ccc(C(=O)OCC(=O)Nc2cc(S(=O)(=O)N3CCOCC3)ccc2N2CCCC2)cc1`?
pPAFAH inh: inactive; PAFAH1B2 FP inh: inactive; PME-1 primary: inactive; PAFAH1B3 FP inh: inactive; PAFAH2 FP inh: 38.5; Fam108B inh: inactive; PAFAH2 confirm: 33.1

Results for O=C(OCCOc1ccccc1F)c1cccc(S(=O)(=O)N2CCOCC2)c1 ?
pPAFAH inh: inactive; PAFAH1B2 FP inh: inactive; PME-1 primary: inactive; PAFAH1B3 FP inh: inactive; PAFAH2 FP inh: 30; PAFAH2 confirm: inactive

How did Cc1ccc(O)c(CP(=O)(c2ccccc2)c2ccccc2)c1 do in these assays?
pPAFAH inh: inactive; PAFAH1B2 FP inh: inactive; PME-1 primary: inactive; PAFAH1B3 FP inh: inactive; PAFAH2 FP inh: inactive; Fam108B inh: inactive

Results for Cc1ccccc1CN(C)C(=O)COC(=O)c1ccc2[nH]c(C)c(C)c2c1 ?
pPAFAH inh: inactive; PAFAH1B2 FP inh: inactive; PAFAH1B3 FP inh: inactive; PAFAH2 FP inh: 51; PAFAH2 confirm: 31

What do the screens show for `Cn1nnc(C(O)CN2CCOCC2)n1` (stereo not given)?
pPAFAH inh: inactive; PAFAH1B2 FP inh: inactive; PME-1 primary: inactive; PAFAH1B3 FP inh: inactive; PAFAH2 FP inh: inactive; Fam108B inh: inactive

Results for CC(=O)c1c(C)[nH]c(C(=O)OCC(=O)Nc2ccc(Cl)c(S(=O)(=O)N(C)C)c2)c1C ?
pPAFAH inh: inactive; PAFAH1B2 FP inh: inactive; PME-1 primary: inactive; PAFAH1B3 FP inh: inactive; PAFAH2 FP inh: 71; Fam108B inh: inactive; PAFAH2 confirm: 61

Results for CCC1COCCS(=O)(=O)N1Cc1ccccc1F (stereo not given) ?
pPAFAH inh: inactive; PAFAH1B2 FP inh: inactive; PME-1 primary: inactive; PAFAH1B3 FP inh: inactive; PAFAH2 FP inh: inactive; Fam108B inh: inactive

Results for COc1ccc(/C=C2\SC(=S)N(c3cccnc3)C2=O)cc1 ?
pPAFAH inh: inactive; PAFAH1B2 FP inh: inactive; PME-1 primary: inactive; PAFAH1B3 FP inh: inactive; PAFAH2 FP inh: inactive; Fam108B inh: inactive

What do the screens show for `COc1cc(OC)cc(-c2nc3ccccc3c(=O)o2)c1`?
pPAFAH inh: inactive; PAFAH1B2 FP inh: inactive; PME-1 primary: inactive; PAFAH1B3 FP inh: inactive; PAFAH2 FP inh: 55; Fam108B inh: inactive; PAFAH2 confirm: 68

What do the screens show for `COc1ccc(NC(=O)COC(=O)c2cc3c(s2)CCC3)cc1`?
pPAFAH inh: inactive; PAFAH1B2 FP inh: inactive; PME-1 primary: inactive; PAFAH1B3 FP inh: inactive; PAFAH2 FP inh: 77; PAFAH2 confirm: 82

Results for O=C(O)c1ccccc1/C=N/Nc1ccc(S(=O)(=O)N2CCCC2)cc1[N+](=O)[O-] ?
pPAFAH inh: inactive; PAFAH1B2 FP inh: inactive; PME-1 primary: inactive; PAFAH1B3 FP inh: inactive; PAFAH2 FP inh: inactive; Fam108B inh: inactive

Results for COc1ccccc1CCC(=O)OCC(=O)Nc1cccc(S(=O)(=O)N2CCOCC2)c1 ?
pPAFAH inh: inactive; PAFAH1B2 FP inh: inactive; PME-1 primary: inactive; PAFAH1B3 FP inh: inactive; PAFAH2 FP inh: 73; Fam108B inh: inactive; PAFAH2 confirm: 66

What do the screens show for `Cc1cc(C)c(NC(=O)COC(=O)c2ccc([N+](=O)[O-])s2)c(C)c1`?
pPAFAH inh: inactive; PAFAH1B2 FP inh: inactive; PME-1 primary: inactive; PAFAH1B3 FP inh: inactive; PAFAH2 FP inh: inactive; Fam108B inh: inactive

What do the screens show for `Cc1ccc(NC(=O)Cc2nc(CN(C)CC(=O)Nc3ccc(C)cc3)cs2)cc1`?
pPAFAH inh: inactive; PAFAH1B2 FP inh: inactive; PME-1 primary: inactive; PAFAH1B3 FP inh: inactive; PAFAH2 FP inh: 31.1; PAFAH2 confirm: inactive

What do the screens show for `COc1ccc(COC[C@H](C)[C@H](O)[C@@H](C)[C@H]2OC(=O)[C@@H]2C)cc1`?
pPAFAH inh: inactive; PAFAH1B2 FP inh: inactive; PME-1 primary: inactive; PAFAH1B3 FP inh: inactive; PAFAH2 FP inh: 69; Fam108B inh: inactive; PAFAH2 confirm: 78

Results for CC(=O)c1ccc(S(=O)(=O)NCCc2cn3ccc(C)cc3n2)cc1 ?
pPAFAH inh: inactive; PAFAH1B2 FP inh: inactive; PME-1 primary: inactive; PAFAH1B3 FP inh: inactive; PAFAH2 FP inh: inactive; Fam108B inh: inactive

What do the screens show for `CC(=O)N1CCN(c2nc(C)nc3sc4c(c23)CCC(C)C4)CC1` (stereo not given)?
pPAFAH inh: inactive; PAFAH1B2 FP inh: inactive; PME-1 primary: inactive; PAFAH1B3 FP inh: inactive; PAFAH2 FP inh: 30.2; Fam108B inh: inactive; PAFAH2 confirm: inactive
